From PubChem BioAssay (NCI)
The panel holds about 79,000 compounds, 15% with a hit somewhere; the sample as a whole holds those more often. Active and inactive are the calls of the source. Rule as the data show it: active = growth inhibition above about 70%; inactive = the rest.

Experiments:
[1] = NCI Yeast Anticancer Drug Screen. Data for the sgs1 strain (AID 173);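 also: 0% = growth of vehicle-only control cultures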; conditions: S. cerevisiae sgs1 mutant, active compounds read high
Outline: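 Strain with an altered DNA repair or cell cycle pathway exposed to compound. Growth then measured. Value = inhibition versus vehicle control.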

[2] = NCI Yeast Anticancer Drug Screen. Data for the mlh1 rad18 strain (AID 175); conditions: S. cerevisiae mlh1 rad18 strain growth inhibition, active compounds read high
Outline: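 A repair-deficient yeast strain is exposed to test compound, and growth is scored relative to vehicle-treated controls.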

[3] = NCI Yeast Anticancer Drug Screen. Data for the rad18 strain (AID 177); conditions: S. cerevisiae rad18 mutant growth inhibition, active compounds read high
Outline: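 DNA-repair-defective yeast; compound treatment; growth inhibition scored against vehicle.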

[4] = NCI Yeast Anticancer Drug Screen. Data for the wt1 strain (AID 149);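 also: 0% = growth of vehicle-treated wt1 cultures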; conditions: S. cerevisiae wt1 strain (SPY 50644) growth inhibition, active compounds read high
Outline: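 Compounds are added to wt1 yeast cultures. Growth is then measured. Inhibition is expressed relative to vehicle-treated controls.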

[5] = NCI Yeast Anticancer Drug Screen. Data for the rad50EPP+ strain (AID 151);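 also: 0% = growth of vehicle-treated control cultures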; conditions: S. cerevisiae rad50 mutant strain, active compounds read high
Outline: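 Measured: growth inhibition of rad50EPP+ yeast. Reference: vehicle-treated controls. Screen uses strains with defined genetic alterations in DNA damage repair or cell cycle control.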

[6] = NCI Yeast Anticancer Drug Screen. Data for the rad50 strain (AID 155);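 also: 0% = growth of vehicle-only cultures of the same strain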; conditions: S. cerevisiae rad50 strain growth inhibition, active compounds read high
Outline: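 Inhibition values express reduced yeast growth in compound-treated cultures relative to vehicle-treated controls.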

[7] = NCI Yeast Anticancer Drug Screen. Data for the mec2-1 strain (AID 157); conditions: S. cerevisiae mec2-1 strain, active compounds read high
Outline: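 Compounds were applied to mec2-1 yeast cells. Their growth was then compared with that of vehicle-treated cultures to give growth inhibition.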

[8] = NCI Yeast Anticancer Drug Screen. Data for the rad14 strain (AID 159);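 also: 0% = growth of vehicle-treated control cultures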; conditions: S. cerevisiae rad14 strain growth inhibition, active compounds read high
Outline: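 A mutant yeast strain defective in DNA damage repair is treated with compound; inhibition of its growth is scored against untreated, vehicle-exposed cultures.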

[9] = NCI Yeast Anticancer Drug Screen. Data for the sgs1 mgt1 strain (AID 161);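 also: 0% = growth of cultures given vehicle only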; conditions: S. cerevisiae sgs1 mgt1 strain, active compounds read high
Outline: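 This yeast growth screen uses a strain with defined DNA-repair lesions; compound-treated growth is compared with vehicle-treated growth.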

[10] = NCI Yeast Anticancer Drug Screen. Data for the CLN2oe strain (AID 163);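 also: 0% = growth of vehicle-only control cultures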; conditions: S. cerevisiae CLN2oe strain, active compounds read high
Outline: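 Cells of an engineered yeast line with disturbed cell-cycle regulation are treated with compound. Inhibition of growth is then calculated relative to the vehicle-treated reference.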

[11] = NCI Yeast Anticancer Drug Screen. Data for the cln2 rad14 strain (AID 165);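 also: 0% = growth equal to vehicle treated cultures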; conditions: S. cerevisiae cln2 rad14 strain, active compounds read high
Outline: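 Strain: cln2 rad14 yeast, altered in cell cycle control and DNA damage repair. Read-out: growth inhibition vs vehicle.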

[12] = NCI Yeast Anticancer Drug Screen. Data for the bub3 strain (AID 167); conditions: S. cerevisiae bub3 mutant strain, active compounds read high
Outline: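 Steps: expose the mutant yeast strain to compound; grow alongside vehicle-treated cultures; measure growth; express inhibition against the vehicle cultures.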

[13] = NCI Yeast Anticancer Drug Screen. Data for the wt2 strain (AID 169);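 also: 0% = growth of vehicle-treated yeast cultures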; conditions: S. cerevisiae wt2 strain growth inhibition, active compounds read high
Outline: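 Growth of compound-treated yeast is measured and expressed as inhibition relative to vehicle-only controls.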

[14] = NCI Yeast Anticancer Drug Screen. Data for the mlh1 strain (AID 171);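 also: 0% = growth of vehicle-treated control cultures of the same strain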; conditions: S. cerevisiae mlh1 strain growth inhibition, active compounds read high
Outline: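 Test agents were incubated with yeast bearing a defined DNA damage repair or cell cycle control alteration; values are growth inhibition normalised to vehicle-treated cultures.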

[15] = NCI Yeast Anticancer Drug Screen. Data for the rad52 strain (AID 147);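 also: 0% = growth of vehicle-treated control cultures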; conditions: S. cerevisiae rad52 mutant growth inhibition, active compounds read high
Outline: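 Growth of repair-deficient yeast cells was compared between compound-treated and vehicle-treated cultures to give percent inhibition.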

[16] = at 5.0 µM (retest, dose inferred, filed as 0.5)
[17] = at 50.0 µM (retest, dose inferred, filed as 5.0)

Measured: growth inhibition

Cc1cccc2c1N=C(C(F)(F)F)CC2=O
active: [2]; [17] 71% | [2]; at 50.0 µM 76.8%
inactive: [1]; at 1.2 µM 1% | [1]; at 3.7 µM -2% | [1]; at 11.0 µM 0% | [1]; at 33.0 µM 27% | [1]; at 100.0 µM 48% | [2]; [16] -100% | [3]; at 1.2 µM 0% | [3]; at 3.7 µM 1% | [3]; at 11.0 µM 3% | [3]; at 33.0 µM 9% | [3]; at 100.0 µM 43%

CC(=O)C1=C(C)O/C(=C/c2cccc(Cl)c2)C1=O
inactive: [4]; at 1.2 µM -7% | [4]; at 3.7 µM 2% | [4]; at 11.0 µM 2% | [4]; at 33.0 µM -2% | [4]; at 100.0 µM 25% | [5]; at 1.2 µM 16% | [5]; at 3.7 µM 25% | [5]; at 11.0 µM 22% | [5]; at 33.0 µM 32% | [6]; at 1.2 µM -4% | [6]; at 3.7 µM 19% | [6]; [16] -1% | [6]; at 11.0 µM 21% | [6]; at 33.0 µM 18% | [6]; [17] 59% | [6]; at 50.0 µM 52.7% | [7]; at 1.2 µM -9% | [7]; at 3.7 µM 2% | [7]; [16] 2% | [7]; at 11.0 µM 0% | [7]; at 33.0 µM 7% | [7]; [17] 68% | [8]; at 1.2 µM 7% | [8]; at 3.7 µM 0% | [8]; at 11.0 µM 6% | [8]; at 33.0 µM 10% | [8]; at 100.0 µM 28% | [9]; [16] 10% | [9]; [17] 60% | [9]; at 50.0 µM 10.7% | [10]; at 1.2 µM 5% | [10]; at 3.7 µM 5% | [10]; at 11.0 µM 15% | [10]; at 33.0 µM 29% | [11]; [16] 6% | [11]; [17] 12% | [11]; at 50.0 µM -1.45% | [12]; at 1.2 µM 0% | [12]; at 3.7 µM 12% | [12]; [16] 5% | [12]; at 11.0 µM 18% | [12]; at 33.0 µM 26% | [12]; [17] 47% | [12]; at 50.0 µM -8% | [13]; at 1.2 µM -12% | [13]; at 3.7 µM 6% | [13]; at 11.0 µM 16% | [14]; at 1.2 µM -3% | [14]; at 3.7 µM -4% | [14]; at 11.0 µM 4% | [14]; at 33.0 µM 9% | [1]; at 1.2 µM 2% | [1]; at 3.7 µM 36% | [1]; at 11.0 µM 29% | [1]; at 33.0 µM 39% | [2]; [16] 9% | [3]; at 1.2 µM -7% | [3]; at 3.7 µM 16% | [3]; at 11.0 µM 13% | [3]; at 33.0 µM 28%
active: [5]; at 100.0 µM 88% | [6]; at 100.0 µM 96% | [7]; at 50.0 µM 71% | [7]; at 100.0 µM 96% | [10]; at 100.0 µM 98% | [12]; at 100.0 µM 91% | [13]; at 33.0 µM 71% | [13]; at 100.0 µM 91% | [14]; at 100.0 µM 75% | [1]; at 100.0 µM 95% | [2]; [17] 88% | [2]; at 50.0 µM 91.3% | [3]; at 100.0 µM 99%

CCN(CC)CC(O)C1CCC(c2ccccc2)CC1 (centres undefined)
inactive: [15]; at 1.2 µM 2% | [15]; at 3.7 µM 11% | [15]; at 11.0 µM 22% | [15]; at 33.0 µM 52% | [5]; at 1.2 µM 4% | [5]; at 3.7 µM 6% | [5]; at 11.0 µM 15% | [5]; at 33.0 µM 23% | [5]; at 100.0 µM 68% | [6]; at 1.2 µM 5% | [6]; at 3.7 µM 12% | [6]; [16] 13% | [6]; at 11.0 µM 22% | [6]; at 33.0 µM 61% | [7]; at 1.2 µM 3% | [7]; at 3.7 µM 12% | [7]; [16] 11% | [7]; at 11.0 µM 16% | [7]; at 33.0 µM 42% | [7]; at 50.0 µM 36% | [8]; at 1.2 µM 13% | [8]; at 3.7 µM 34% | [8]; at 11.0 µM 41% | [9]; [16] 31% | [10]; at 1.2 µM 6% | [10]; at 3.7 µM 10% | [10]; at 11.0 µM 41% | [10]; at 33.0 µM 55% | [11]; [16] 28% | [11]; at 50.0 µM 65.3% | [12]; at 1.2 µM 1% | [12]; at 3.7 µM 8% | [12]; [16] 27% | [12]; at 11.0 µM 30% | [12]; at 33.0 µM 64% | [14]; at 1.2 µM 3% | [14]; at 3.7 µM 10% | [14]; at 11.0 µM 24% | [14]; at 33.0 µM 62% | [1]; at 1.2 µM 3% | [1]; at 3.7 µM 16% | [1]; at 11.0 µM 32% | [2]; [16] 36% | [2]; at 50.0 µM 68.9% | [3]; at 1.2 µM 7% | [3]; at 3.7 µM 12% | [3]; at 11.0 µM 13% | [3]; at 33.0 µM 32%
active: [15]; at 100.0 µM 78% | [6]; [17] 78% | [6]; at 50.0 µM 84.8% | [6]; at 100.0 µM 83% | [7]; [17] 76% | [7]; at 100.0 µM 79% | [8]; at 33.0 µM 89% | [8]; at 100.0 µM 98% | [9]; [17] 95% | [9]; at 50.0 µM 92.7% | [10]; at 100.0 µM 80% | [11]; [17] 70% | [12]; [17] 87% | [12]; at 50.0 µM 83% | [12]; at 100.0 µM 84% | [14]; at 100.0 µM 91% | [1]; at 33.0 µM 72% | [1]; at 100.0 µM 93% | [2]; [17] 86% | [3]; at 100.0 µM 78%
